Assay outcomes: PubChem, National Center for Advancing Translational Sciences (NCATS)
HT1080-NT tox: kills 2HG-producing HT-1080-NT fibrosarcoma cells | HT-1080-NT fibrosarcoma viability, CellTiter-Glo ATP luminescence, 48 h | AID 686970 | Potency, µM (highest dose often 46.1 µM), usual class: cytotoxic | actives 1.6% (n = 360,000);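 note: NT is the 2HG producing partner of a matched IDH1 knockdown line; nearly all actives have a fitted effect of over 55% in size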
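Read-out is CellTiter-Glo luminescence after 10 minutes at room temperature, following 48 hours' compound treatment of HT-1080-NT cells (750 cells/well, RPMI, 5% FBS, 37 degrees C).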
IL-1B inflam inh: inflammasome signaling inhibition, IL-1 beta readout; THP-1 LPS/ATP IL-1B secretion, AlphaLISA, 16 h; hits give low values; activity change, % at 57.5 µM; actives 4.7% (n = 360,000); AID 743279; in the data active = activity change below about -50%; inconclusive = mostly about -30% to -49%
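Secreted IL-1B measured by AlphaLISA bead assay after 16 h compound exposure of THP-1 cells; compounds (final up to 57.5 uM) added 1 h before LPS (250 ng/mL) and ATP (1.25 mM) stimulation; lower signal means less secretion.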
DT40 TDP1 no CPT: qHTS for Inhibitors of human tyrosyl-DNA phosphodiesterase 1 (TDP1): qHTS in cells in absence of CPT; DT40 Tdp1-/- hTDP1 cells, no CPT, ATP luminescence, 48 h; Potency, µM (series often up to 46.2 µM), most hits filed as inhibitors; actives 15% (n = 420,000); AID 686978, 2013; note: nearly all actives have a fitted effect of over 55% in size
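Camptothecin absent (DMSO only). Human TDP1-complemented DT40 knockout cells, 400 cells/well, 37 °C for minimum 48 hr; ATP measured via CellTiter-Glo, 30 min dark incubation, luminescence.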
DT40 TDP1 CPT: growth inhibition of DT40 Tdp1-/-;hTDP1 cells with camptothecin (screen for TDP1 inhibitors). chicken DT40 Tdp1-/-;hTDP1 cells + 20 nM CPT, ATP luminescence, 48 h. Potency, µM (top dose mostly 46.2 µM), usual class: inhibitors. actives 12% (n = 420,000); note: nearly all actives have a fitted effect of over 55% in size
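Chicken DT40 Tdp1-/- cells complemented with human TDP1, 400 cells/well, exposed to compounds plus 20 nM camptothecin for at least 48 h at 37 C; viability read as ATP content by CellTiter-Glo luminescence.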
HT1080 IDH1KD tx: toxicity to HT-1080 IDH1 knockdown cells (counter line); AID 686971; Potency, µM (top dose mostly 46.1 µM), most hits filed as cytotoxic; HT-1080 IDH1 knockdown viability, ATP luminescence, 48 h; actives 2% (n = 360,000)
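In this qHTS, HT-1080 cells depleted of IDH1 are exposed for 48 h at 37 °C to compound titrations. Toxicity is scored from CellTiter-Glo luminescence, with DMSO as full viability and medium alone as none.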
ELG1 repair inh: inhibitors of ELG1-dependent DNA repair in HEK293T cells. Potency, µM (doses to about 46.1 µM), usual class: inhibitors. actives 2.3% (n = 330,000). HEK293T ELG1-luciferase reporter, luminescence, 16 h; DNA damage induced by 5-fluorouridine. AID 504467; note: nearly all actives have a fitted effect of over 55% in size
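DMSO vehicle served as the neutral condition. Each well held 2,000 cells given 5-fluorouridine plus compound; after 16 hr at 37 °C/5% CO2, ONE-Glo was added and luciferase measured 30 min later.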
Each line names hits and unclear results; the compound was inactive in the other large screens. Compounds with a hit are over-represented: about 19% of the library has one in this group of screens. Unless noted, calls come from the whole dose curve; as a rule, active = well fitted curve in the direction sought with a large enough effect; inconclusive = small, poorly fitted or top-dose-only effect, or another doubt; inactive = no such curve, though single readings can be large; an effect the other way counts as inactive or inconclusive.

COC(=O)[C@@]12C[C@@H](CC(=O)NCc3ccccc3)C(=O)N(Cc3ccc4c(c3)OCO4)C1=CCC(C)(C)C2	HT1080-NT tox inconclusive, IL-1B inflam inh inconclusive, DT40 TDP1 no CPT 16µM, DT40 TDP1 CPT 16µM, HT1080 IDH1KD tx inconclusive (no result: ELG1 repair inh)
Cc1ccc(C(O)c2ncc(-c3ccc(C(F)(F)F)cc3)[nH]2)cc1F (centres undefined)	HT1080-NT tox inconclusive, DT40 TDP1 no CPT 20.6µM, DT40 TDP1 CPT inconclusive, HT1080 IDH1KD tx inconclusive (no result: ELG1 repair inh)
Cc1ccc(Cn2nnc3c(=O)[nH]c(C4CCN(C(=O)Cc5cccs5)CC4)nc32)cc1	DT40 TDP1 CPT inconclusive, HT1080 IDH1KD tx inconclusive
CC[C@@]12C(=O)N(c3cccc(Br)c3)C(=O)N1[C@H](c1ccc(Cl)cc1)[C@@H]1C(=O)N(C3CCCCC3)C(=O)[C@@H]12	IL-1B inflam inh inconclusive, DT40 TDP1 no CPT inconclusive, DT40 TDP1 CPT inconclusive
Cc1ccc2nc(NC(=O)c3nc(SCc4ccccc4C)ncc3Cl)sc2c1	DT40 TDP1 no CPT 16µM (no result: HT1080-NT tox, IL-1B inflam inh, HT1080 IDH1KD tx, ELG1 repair inh)
COc1cc(NC(=O)CN(c2ccc(C)cc2)S(=O)(=O)c2c(C)noc2C)cc(OC)c1	IL-1B inflam inh inconclusive, DT40 TDP1 no CPT 7.3µM, DT40 TDP1 CPT 18µM
CCN(CC)/C(Sc1ccccc1)=C(/C(Cl)=C(Cl)Cl)[N+](=O)[O-]	DT40 TDP1 no CPT inconclusive, DT40 TDP1 CPT 21µM
CCc1nc2c(OCc3ccc(C(F)(F)F)cc3)cccn2c1N(C)C(=O)c1ccc(OC)cc1	HT1080-NT tox inconclusive, IL-1B inflam inh -81, DT40 TDP1 no CPT 13µM, DT40 TDP1 CPT 10µM, HT1080 IDH1KD tx inconclusive (no result: ELG1 repair inh)
COc1ccccc1CN1CCC(CNC(=O)c2cnn(-c3ccc(Cl)cc3)c2C2CCN(C(=O)OC(C)(C)C)CC2)CC1	DT40 TDP1 no CPT 5.2µM, DT40 TDP1 CPT 3.7µM (no result: HT1080-NT tox, IL-1B inflam inh, HT1080 IDH1KD tx, ELG1 repair inh)
CCc1nc2ccc(C(=O)NCc3ccccc3OC)cn2c1N(C=O)CCC(C)C	DT40 TDP1 no CPT 16µM, DT40 TDP1 CPT 23µM (no result: ELG1 repair inh)
CCOC(=O)/C(=C\Nc1ccc(OC(F)(F)F)cc1)Sc1ncc(C(F)(F)F)cc1Cl	DT40 TDP1 no CPT 11.6µM, DT40 TDP1 CPT 16.4µM, ELG1 repair inh inconclusive
CC(=O)NCCNc1ncnc2ccc(-c3ccc4c(c3)OCO4)cc12	DT40 TDP1 no CPT inconclusive, DT40 TDP1 CPT 16µM (no result: HT1080-NT tox, IL-1B inflam inh, HT1080 IDH1KD tx, ELG1 repair inh)
O=C(/C=C/c1ccccc1Cl)Nc1cccc(O)c1	DT40 TDP1 no CPT inconclusive, DT40 TDP1 CPT inconclusive, ELG1 repair inh inconclusive
CCc1ccc(NC(=O)Cn2c(=O)n(CCCC(=O)NCc3ccccc3OC)c(=O)c3ccccc32)cc1	none (no result: HT1080-NT tox, IL-1B inflam inh, HT1080 IDH1KD tx, ELG1 repair inh)
Cc1ccc(C(=O)c2oc3ccccc3c2NC(=O)c2cc(-c3ccccc3)on2)cc1F	none (no result: HT1080-NT tox, IL-1B inflam inh, HT1080 IDH1KD tx, ELG1 repair inh)
CCOc1ccc(C(c2c(O)cc(C)n(Cc3ccco3)c2=O)N2CCN(C)CC2)cc1 (centres undefined)	none (no result: HT1080-NT tox, IL-1B inflam inh, HT1080 IDH1KD tx, ELG1 repair inh)
CSc1ccc(Cl)c(C(=O)Nc2ccc(N3CCOCC3)cc2)c1	none
O=C(NC(NC(=S)Nc1cccc(C(=O)O)c1)C(Cl)(Cl)Cl)OCc1ccccc1 (centres undefined)	none
Cc1cccc(OCC(=O)Nc2c(C)ccc3nsnc23)c1C	DT40 TDP1 no CPT inconclusive, DT40 TDP1 CPT 15µM (no result: HT1080-NT tox, IL-1B inflam inh, HT1080 IDH1KD tx, ELG1 repair inh)
CCN(CC)C(=O)[C@H]1C[C@H](CC(=O)NCCCN(C)C)C(=O)N2CCc3c([nH]c4ccc(Cl)cc34)[C@]12C	IL-1B inflam inh -52, DT40 TDP1 no CPT inconclusive, DT40 TDP1 CPT 18µM, ELG1 repair inh inconclusive
OC1OC[C@@H](O)[C@H](O)[C@@H]1O (some centres undefined)	none (no result: HT1080-NT tox, IL-1B inflam inh, HT1080 IDH1KD tx, ELG1 repair inh)
Nc1c(C(=O)Nc2ccccc2F)sc2nc(-c3ccco3)ccc12	HT1080-NT tox inconclusive, DT40 TDP1 CPT inconclusive, HT1080 IDH1KD tx inconclusive, ELG1 repair inh inconclusive
COc1ccc(Cc2c(-c3ccc(F)cc3)nc3ccc(Cl)cn23)c(C)c1	DT40 TDP1 no CPT inconclusive, DT40 TDP1 CPT inconclusive, HT1080 IDH1KD tx inconclusive (no result: ELG1 repair inh)
CCOC(=O)c1c(C)[nH]c(CCC(=O)Nc2ccc(N(CC)CC)cc2C)c1C	DT40 TDP1 no CPT inconclusive, DT40 TDP1 CPT 13µM (no result: HT1080-NT tox, IL-1B inflam inh, HT1080 IDH1KD tx, ELG1 repair inh)
COc1ccc(F)cc1C(=O)C1CCCN(Cc2c[nH]c3ccccc23)C1 (centres undefined)	IL-1B inflam inh inconclusive, DT40 TDP1 no CPT 4.6µM, DT40 TDP1 CPT 4.1µM
Cc1ccc(NC(=O)COc2cccc(-n3cnnn3)c2)cc1S(=O)(=O)N1CCOCC1	DT40 TDP1 no CPT 23.1µM, DT40 TDP1 CPT inconclusive, ELG1 repair inh inconclusive
Cc1ccc(C(=O)Nc2ccc(C(=O)O)cc2)cc1S(=O)(=O)N1CCC(C)CC1	none (no result: HT1080-NT tox, IL-1B inflam inh, HT1080 IDH1KD tx, ELG1 repair inh)
CCn1nc(C(=O)NNC(=O)CCOc2cc(C)ccc2C)c2ccccc2c1=O	DT40 TDP1 no CPT inconclusive
